This is an account of results in PubChem BioAssay.

Assay [1] concerns Human papillomavirus type 1a protein E7 (residues 44-93). Put plainly: HPV1a E7 fragment binders on microarrays, primary screen, biochemical, small-molecule microarray, residues 44-93, 635 nm fluorescence (AID 1108).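 Further: E7 fragment applied at 1 µg/mL in TBST for 1 h at 4 C; score combines spot fluorescence with its signal to noise ratio.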 The settings on record: small-molecule microarray binding, fluorescence 635 nm; higher = more signal.
Assay [2] can be described thus: modulators of HCV replicon luciferase signal, primary screen, HCV replication inhibitor project, Huh7 cells, luciferase reporter (AID 1109).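 Further: huh7 hepatoma cells harbouring a luciferase neomycin HCV replicon reporter; luciferase luminescence as measure of HCV replicon replication; test concentration not given here.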 The settings on record: 48 h, higher = more signal. A general note: In antiviral work, replicon cells carry a viral genome segment that copies itself.
Assay [3] has as its target Left-right determination factor 2 (Homo sapiens) (UniProt O00292). Briefly: LEFTY2 binders on small-molecule microarrays, primary screen, biochemical, small-molecule microarray, 635 nm fluorescence scan (AID 1110). The settings on record: LEFTY2 binding, higher = more signal.
In assay [4] the target is Calmodulin-1 (Homo sapiens) (UniProt P0DP23). Put plainly: CALM1 binders on microarrays, EGTA buffer, profiling panel, biochemical, small-molecule microarray, Cy5-labelled CALM1 (AID 1111).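 Further: labelled calmodulin applied in Tris saline Tween buffer holding calcium plus EGTA and DTT.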 The settings on record: Cy5-CALM1 binding fluorescence, higher = more signal.
Assay [5] has the same target. Put plainly: calcium-bound CALM1 binders on microarrays, profiling panel, artefact control for SMM control-protein annotation, biochemical, small-molecule microarray, Cy5-labelled CALM1, plus calcium (AID 1112).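 Further: score merges spot fluorescence with signal to noise from triplicate slides.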 The settings on record: Cy5-CALM1 binding fluorescence, higher = more signal.
The nature of assay [6]: small-molecule microarray binders of probe aWnt5a, primary screen, biochemical, biotinylated probe, 635/667 nm fluorescence (AID 1113).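 Further: score merges 667 nm fluorescence intensity with signal-to-noise per printed feature.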 As to conditions: higher = more signal.
The nature of assay [7]: small-molecule microarray binders of probe aShh, primary screen, biochemical, biotinylated probe, 635/667 nm fluorescence (AID 1114).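 Further: probe is biotin-labelled aShh protein from a stem cell growth factor screen; measures binding of labelled protein to compounds printed on the slide; score merges feature fluorescence at 667 nm with signal-to-noise.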 As to conditions: higher = more signal.
Assay [8] is described as follows: small-molecule microarray binders of probe aNog, primary screen, biochemical, biotinylated probe, 635/667 nm fluorescence (AID 1115).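 Further: probe is biotinylated aNog protein used at 0.15 µg/mL for 1 h at 4 C; z-score combines 667 nm fluorescence of each spot with its signal to noise.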 The settings on record: higher = more signal.
Assay [9] deals with Torsin-1A-interacting protein 1 (Homo sapiens) (UniProt Q5JTV8). Put plainly: LAP1 binders from COS7 cell lysate, primary screen, small-molecule microarray, 635/667 nm fluorescence (AID 1116). The settings on record: COS7-hLAP1 lysate binding, 635 nm fluorescence, higher = more signal.
Torsin-1A-interacting protein 1 (Homo sapiens), sequence (Q5JTV8 whole entry, looked up): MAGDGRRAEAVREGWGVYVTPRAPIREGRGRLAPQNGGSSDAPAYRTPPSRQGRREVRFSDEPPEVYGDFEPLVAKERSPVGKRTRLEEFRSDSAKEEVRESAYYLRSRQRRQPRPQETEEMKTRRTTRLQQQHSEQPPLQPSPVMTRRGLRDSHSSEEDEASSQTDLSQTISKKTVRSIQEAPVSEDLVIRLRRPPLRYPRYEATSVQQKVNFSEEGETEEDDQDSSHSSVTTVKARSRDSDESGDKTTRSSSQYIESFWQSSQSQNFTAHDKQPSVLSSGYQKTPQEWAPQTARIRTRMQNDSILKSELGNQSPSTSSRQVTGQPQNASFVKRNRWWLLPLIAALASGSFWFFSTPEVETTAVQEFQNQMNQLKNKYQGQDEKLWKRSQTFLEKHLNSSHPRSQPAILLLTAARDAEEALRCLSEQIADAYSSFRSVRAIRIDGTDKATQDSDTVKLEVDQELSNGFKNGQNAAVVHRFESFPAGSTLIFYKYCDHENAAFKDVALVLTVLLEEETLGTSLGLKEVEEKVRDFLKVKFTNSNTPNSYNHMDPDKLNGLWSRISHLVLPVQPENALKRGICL
For assay [10], the target named is Alpha-bungarotoxin (Bungarus multicinctus) (UniProt P60615). Put plainly: alpha-bungarotoxin binders on microarray, profiling panel, artefact control for SMM control protein annotation, biochemical, small-molecule microarray, Alexa647 label, 635/667 nm fluorescence (AID 1117). The settings on record: alpha-BTX-A647 binding fluorescence, higher = more signal.
Alpha-bungarotoxin (Bungarus multicinctus), sequence (P60615 whole entry, looked up): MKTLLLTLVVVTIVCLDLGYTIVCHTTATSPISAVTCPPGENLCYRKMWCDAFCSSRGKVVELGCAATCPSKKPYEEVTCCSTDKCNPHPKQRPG

Left-right determination factor 2 (Homo sapiens), sequence (O00292 whole entry, looked up): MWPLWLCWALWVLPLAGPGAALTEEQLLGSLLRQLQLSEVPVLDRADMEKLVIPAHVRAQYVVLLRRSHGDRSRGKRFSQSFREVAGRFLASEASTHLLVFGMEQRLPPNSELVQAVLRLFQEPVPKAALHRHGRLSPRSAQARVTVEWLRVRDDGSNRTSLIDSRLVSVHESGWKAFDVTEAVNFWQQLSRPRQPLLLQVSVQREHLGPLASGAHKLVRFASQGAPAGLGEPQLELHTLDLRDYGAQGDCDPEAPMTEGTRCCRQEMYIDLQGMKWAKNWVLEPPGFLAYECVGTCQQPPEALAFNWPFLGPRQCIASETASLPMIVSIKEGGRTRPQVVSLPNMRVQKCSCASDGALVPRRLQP

On to `C=CCC(OC(C)=O)[C@@H]1[C@@H](N(Cc2cccc3ccccc23)C(=O)c2ccc(C)cc2)c2cc(OCCCO)ccc2N1C(=O)c1ccc(-c2ccccc2)cc1` (stereo not given in full), for which the composite z-score in [1] is 0.479; in assay [3] it was 0.111; in [4] it was -0.355; in assay [5], -0.065; in assay [6], -0.135; in assay [7], -0.273. In addition, the figures for the composite z-score in assay [8], in [9] and in assay [10] were -0.241, -0.144 and -0.218, respectively. The z-score in assay [2] is -0.852.
As to `COC(=O)C(CC#Cc1ccc2c(c1)[C@]1(C(=O)N2)[C@H](C(=O)N2CCCCCCC2)[C@H]2C(=O)O[C@H](c3ccccc3)[C@H](c3ccccc3)N2[C@@H]1c1ccc(O)cc1)C(=O)OC`, the composite z-score is -1.26 in assay [1]; -0.537 in [3]; -0.433 in [4]; -0.236 in [5]; -0.125 in assay [6]; -0.0769 in assay [7]. Also, the figures for the composite z-score in [8], in assay [9] and in assay [10] were -0.411, -0.723 and -0.715, respectively. In addition, the z-score in assay [2] is -0.789.
With `NC(=O)[C@H]1[C@@H]2C(=O)O[C@@H](c3ccccc3)[C@@H](c3ccccc3)N2[C@@H](c2ccc(O)cc2)[C@]12C(=O)Nc1ccc(C#CCCO)cc12`, the composite z-score in assay [1] was -1.74; in [3], -1.05; in [4], -0.742; in assay [5], 0.661; in assay [6], -0.175; in [7], -0.0769. Further, the composite z-score in assay [8] is -0.158; in assay [9], -0.819; in [10] it was -1.58. Besides, the z-score in assay [2] was found to be 0.179.
For `[N-]=[N+]=NCc1ccccc1C[C@]1(C(N)=O)N=C(c2ccc(OCCCO)cc2)O[C@H]1c1ccccc1CN=[N+]=[N-]`, the composite z-score in assay [1] was 0.842; in [3] it was -0.854; in assay [4], 1.98; in assay [5] it was 1.12; in [6], 0.0286; in [7] it was 0.84. The composite z-score came to 0.653 in [8], 1.32 in assay [9] and 1.56 in [10]. The z-score in assay [2] is -2.34.
On to `CO[C@@H]1COC(=O)[C@H](C)NC(=O)CC=C[C@@H](C)[C@H](NS(=O)(=O)c2ccc(C)cc2)COC(=O)CC=C[C@@H]1C`, for which the composite z-score in assay [1] was -0.232; in [3], 0.46; in [4] it was -0.356; in assay [5] it was -0.239; in [6], -0.0718; in assay [7] it was -0.138. Moreover, the composite z-score in assay [8] is -0.246; in [9], 0.117; in assay [10], -0.573. Besides, the z-score in assay [2] came to 0.108.
For `CCN1C(C)=C(C(=O)OC)[C@@H](c2ccccc2)N2C(=O)[C@@]3(C(=O)OC)O[C@@]12[C@@H]1C(=O)N(c2ccccc2)C(=O)[C@@H]13`, the composite z-score in [1] is 0.121; in assay [3] it was 0.341; in assay [4] it was -0.173; in [5] it was -0.525; in [6], -0.0758; in assay [7], 0.0893. Besides, the composite z-score in assay [8] was 0.221; in [9] it was 0.905; in assay [10], 0.38. This compound showed a z-score in [2] of -0.181.
Take `CO[C@H]1COC(=O)[C@H](C)NC(=O)CC=C[C@@H](C)[C@H](NS(=O)(=O)c2ccc(C)cc2)COC(=O)CC=C[C@@H]1C`: the composite z-score in assay [1] is -0.9; in [3] it was 0.285; in [4], -1.11; in [5] it was -1.46; in assay [6], -0.137; in assay [7], -0.0709. The figures for the composite z-score in assay [8], in assay [9] and in [10] were -0.12, 0.368 and -0.555, respectively. Further, in assay [2], the z-score was -0.05.
As for `CO[C@H]1COC(=O)[C@@H](OCc2ccccc2)C=C[C@H](C)[C@@H](OC)COC(=O)[C@H](OCc2ccccc2)C=C[C@@H]1C`, the composite z-score in assay [1] is -1.23; in assay [3], 0.348; in [4], -2.13; in assay [5] it was -1.26; in [6] it was -0.147; in assay [7], -0.138. In addition, the composite z-score was -0.397 in [8], -0.144 in [9] and -0.155 in [10]. Besides, the z-score in assay [2] was 0.512.
On to `CCCC=C(CCC)[C@@H](NS(=O)(=O)c1cccc(C(F)(F)F)c1)c1ccc(C(=O)OC)cc1`, for which the composite z-score is 1.19 in assay [1]; -0.81 in assay [3]; 0.266 in assay [4]; -0.385 in [5]; 1.12 in [6]; 1.06 in assay [7]. The composite z-score in [8] came out at 2.97; in [9], 0.209; in assay [10] it was 0.398. In assay [2], the z-score is -0.0175.
Consider `C=C(C)[C@@H]1CC=C(C(O)C2C=CC3C(=O)NC(=O)C3N2Nc2ccccn2)CC1` (stereo not given in full), for which the composite z-score in [1] is 0.355; in assay [3], 1.57; in assay [4] it was 0.206; in assay [5], -0.815; in [6], 0.116; in assay [7], 0.358. Also, the composite z-score is 0.145 in assay [8], 1.06 in assay [9] and 2.09 in assay [10]. In assay [2], this compound returned a z-score of -0.308.
As to `COC(=O)[C@@]1(Cc2ccc(OC)cc2)[C@H]2c3cc(C(=O)N(C)C)n(CCc4ccc(OC)c(Br)c4)c3C[C@H]2CN1C(=O)c1ccccc1`, the composite z-score was 1.33 in assay [1]; -0.239 in [3]; 2.23 in assay [4]; 1.54 in [5]; 0.36 in assay [6]; 2.03 in assay [7]. For the same compound, the results for the composite z-score in assay [8], in assay [9] and in [10] were 1.19, 1.73 and 1.98, respectively. The compound also gave a z-score in [2] of -2.54.
Consider `[N-]=[N+]=NCc1ccccc1C[C@@]1(C(=O)N2CCOCC2)N=C(c2ccc(OCCCO)cc2)O[C@@H]1c1ccccc1N=[N+]=[N-]`, for which the composite z-score in assay [1] was 0.425; in assay [3], -0.139; in assay [4], 2.15; in assay [5], 1.13; in [6] it was 0.208; in [7], 0.412. Moreover, the composite z-score is 1.64 in [8], 1.74 in assay [9] and 2.84 in assay [10]. This compound registered a z-score in assay [2] of -1.14.
On to `C=CC[C@]1(C(=O)OC)N=C(c2ccc(OCCCO)cc2)O[C@H]1c1ccccc1CN=[N+]=[N-]`, for which the composite z-score was -0.044 in assay [1]; -0.978 in assay [3]; -0.643 in [4]; 0.369 in [5]; 0.0251 in assay [6]; -0.0289 in [7]. Further, the figures for the composite z-score in assay [8], in assay [9] and in assay [10] were 0.121, 0.782 and 1.14, respectively. The compound further displayed a z-score in [2] of -1.31.
